Experimental data reported in PubChem BioAssay.
Where “and” joins values, the source holds several entries; their conditions need not be identical. Identical values can stand only once. Values without a mark were called inactive.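 The calls were made as follows, unless noted: active = at least 20% inhibition of 6-phosphogluconate dehydrogenase activity; inactive = the rest.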

System: Hepatitis C virus NS3 helicase
Test: HCV NS3 helicase inhibitors, primary screen, biochemical, fluorescence polarization, LOPAC1280 library (AID 687035; in the data active = inhibition above about 37%)
Details: Purified HCV NS3 helicase, Cy5-dT15 ssDNA binding fluorescence polarization; hits give high values; concentration not given here

Structure (SMILES)	inhibition [%]
O=C(O)c1cc2cc(F)ccc2[nH]1	-2
Cn1c(=O)[nH]c2ncn(C)c2c1=O	-3
NC1(C(=O)O)CC1	-2
NCCCCN=C(N)N	1
Cn1c(=O)c2[nH]c(C3CCCC3)nc2n(C)c1=O	-1
NCCCCC(=O)O	-1
CN[C@H](CC(=O)O)C(=O)O	-2
CN1CCc2cccc3c2C1Cc1ccc(O)c(O)c1-3 (centres undefined)	-6
NC(N)=NC(=O)c1nc(Cl)c(N2CCCCCC2)nc1N	-5
NC(N)=NCCCCN=C(N)N	-3
NCCCCN	-3
NCCSSCCN	-2
O=C1OC(=O)C2C3CCC(O3)C12 (centres undefined)	-2
NC(=O)CC[C@H](N)C(=O)O	-3
Oc1cc(O)c2c(c1)O[C@H](c1ccc(O)c(O)c1)[C@@H](O)C2	0
NCCCS(=O)(=O)O	-1
COC(=O)[C@H]1[C@H]2C[C@H]3c4[nH]c5ccccc5c4CCN3C[C@H]2CC[C@@H]1O	0

System: not listed separately
Test: Cy5 fluorescence quenching or enhancement artefacts, artefact control for HCV NS3 helicase inhibitor project, biochemical, LOPAC1280 (AID 687037; call rule not given here)
Details: Cy5-DNA-NS3h complex fluorescence interference counterscreen

Structure (SMILES)	fluorescence ratio (interference)
O=C(O)c1cc2cc(F)ccc2[nH]1	1
Cn1c(=O)[nH]c2ncn(C)c2c1=O	1
NC1(C(=O)O)CC1	1
NCCCCN=C(N)N	1
Cn1c(=O)c2[nH]c(C3CCCC3)nc2n(C)c1=O	1
NCCCCC(=O)O	0.9
CN[C@H](CC(=O)O)C(=O)O	1
CN1CCc2cccc3c2C1Cc1ccc(O)c(O)c1-3 (centres undefined)	1
NC(N)=NC(=O)c1nc(Cl)c(N2CCCCCC2)nc1N	0.9
NC(N)=NCCCCN=C(N)N	1
NCCCCN	0.9
NCCSSCCN	1
O=C1OC(=O)C2C3CCC(O3)C12 (centres undefined)	1
NC(=O)CC[C@H](N)C(=O)O	1
Oc1cc(O)c2c(c1)O[C@H](c1ccc(O)c(O)c1)[C@@H](O)C2	1
NCCCS(=O)(=O)O	1
COC(=O)[C@H]1[C@H]2C[C@H]3c4[nH]c5ccccc5c4CCN3C[C@H]2CC[C@@H]1O	1

Target: 6-phosphogluconate dehydrogenase, decarboxylating (Homo sapiens) (UniProt P52209)
Test: 6PGD enzyme inhibitors, primary screen, biochemical, human, recombinant enzyme, NADPH absorbance (AID 1159550)
Details: recombinant 6PGD, NADPH absorbance 341 nm; at 10 µM; hits give high values

Sequence of 6-phosphogluconate dehydrogenase, decarboxylating (Homo sapiens) (P52209 whole entry, looked up): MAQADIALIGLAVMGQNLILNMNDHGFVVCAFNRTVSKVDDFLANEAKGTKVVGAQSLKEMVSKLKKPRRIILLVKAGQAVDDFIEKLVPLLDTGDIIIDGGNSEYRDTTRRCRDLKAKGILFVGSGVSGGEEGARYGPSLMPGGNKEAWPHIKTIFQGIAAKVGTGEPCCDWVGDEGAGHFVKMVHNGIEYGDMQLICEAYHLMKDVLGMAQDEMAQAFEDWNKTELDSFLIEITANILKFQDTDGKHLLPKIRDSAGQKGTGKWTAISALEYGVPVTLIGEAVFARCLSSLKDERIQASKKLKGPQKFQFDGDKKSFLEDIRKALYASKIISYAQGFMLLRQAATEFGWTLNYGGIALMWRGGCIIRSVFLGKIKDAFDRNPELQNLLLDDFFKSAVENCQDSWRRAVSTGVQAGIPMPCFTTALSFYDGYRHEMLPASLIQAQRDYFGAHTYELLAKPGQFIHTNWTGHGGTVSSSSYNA

Structure (SMILES)	inhibition
O=C(O)c1cc2cc(F)ccc2[nH]1	0.201%
COc1ccc(-c2cc(=O)c3c(OC)c(OC)c(OC)c(OC)c3o2)cc1	-8.06%
NC(=O)c1ccc[n+]([C@@H]2O[C@H](COP(=O)([O-])OP(=O)(O)OC[C@H]3O[C@@H](n4cnc5c(N)ncnc54)[C@H](O)[C@@H]3O)[C@@H](O)[C@H]2O)c1	10.6%
Cn1c(=O)[nH]c2ncn(C)c2c1=O	-14.1%
NC1(C(=O)O)CC1	-3.72%
NCCCCN=C(N)N	-2.27%
N[C@@H](Cc1cc(I)c(Oc2ccc(O)c(I)c2)c(I)c1)C(=O)O	0.697%
Cc1cc(C(C)(C)CC(C)(C)C)ccc1OCCOCC[N+](C)(C)Cc1ccccc1	18.8%
Cn1c(=O)c2[nH]c(C3CCCC3)nc2n(C)c1=O	-7.2%
CC(=O)N1CCN(c2ccc(OCC3CO[C@](Cn4ccnc4)(c4ccc(Cl)cc4Cl)O3)cc2)CC1 (some centres undefined)	-8.94%
NCCCCC(=O)O	-7.89%
CN[C@H](CC(=O)O)C(=O)O	6.3%
CN1CCc2cccc3c2C1Cc1ccc(O)c(O)c1-3 (centres undefined)	-2.58%
COc1c2ccoc2cc2oc(=O)ccc12	-3.29%
C=C1c2c(Cl)ccc(O)c2C(O)=C2C(=O)[C@]3(O)C(O)=C(C(N)=O)C(=O)[C@@H](N(C)C)[C@@H]3[C@@H](O)[C@H]12	10.5%
NC(N)=NC(=O)c1nc(Cl)c(N2CCCCCC2)nc1N	12.2%
CC(CN(C)C)CN1c2ccccc2Sc2ccccc21 (centres undefined)	3.47%
CC(C(=O)O)c1ccc(N2Cc3ccccc3C2=O)cc1 (centres undefined)	-13%
O=c1cc(-c2ccccc2)oc2c(O)c(O)ccc12	-53.2%
CC(C)(C)NC[C@H](O)c1ccc(O)c(CO)c1	-0.348%

Structure (SMILES)	inhibition
CN1CCc2c(c3ccccc3n2Cc2ccccc2)C1	10.8%
COc1cc2c(cc1OC)-c1cc3ccc(OC)c(OC)c3c[n+]1CC2	-0.646% and 1.04%
NC(N)=NCCCCN=C(N)N	-2.55%
NCCCCN	-11.8%
Cc1cc(/C=C/c2ccc3cc(N(C)C)ccc3[n+]2C)c(C)n1-c1ccccc1	5.46%
NCCSSCCN	7.72%
O=C1OC(=O)C2C3CCC(O3)C12 (centres undefined)	14.8%
OCc1c[nH]c2ccccc12	14.9%
CC1(C)S[C@@H]2[C@H](NC(=O)Cc3ccccc3)C(=O)N2[C@H]1C(=O)O	1.35%
CN(C)CCOC(c1ccccc1)c1ccccc1 (tested in a mixture with another compound)	11%
NC(=O)CC[C@H](N)C(=O)O	-0.19%
Oc1cc(O)c2c(c1)O[C@H](c1ccc(O)c(O)c1)[C@@H](O)C2	13.7%
C1N2CN3CN1CN(C2)C3	6.67%
COc1cc(S(C)=O)ccc1-c1nc2ncccc2[nH]1 (centres undefined)	14%
CC(=O)Oc1ccccc1C(=O)Oc1ccccc1C(=O)O	14.2%
NCCCS(=O)(=O)O	6.14%
COC(=O)[C@H]1[C@H]2C[C@H]3c4[nH]c5ccccc5c4CCN3C[C@H]2CC[C@@H]1O	-0.247%
Nc1nc(/C(=C/CC(=O)O)C(=O)N[C@@H]2C(=O)N3C(C(=O)O)=CCS[C@H]23)cs1	-3.19%
O=c1c2ccccc2oc2ccccc12	0.222%
C[N+](C)(C)CC(O)CC(=O)O (centres undefined)	-11.2%
